This is a sample that favours compounds with a hit; in the whole collection about 3.5% have one here.
Mcl1-Bid inh: Mcl-1/Bid interaction inhibition | Q07820 | TR-FRET Mcl-1/Bid-Dy647 peptide binding, 1536-well | inhibition, % at 21.7 µM | hit rate 0.97% among 220,000 | AID 1021;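 active means compounds that cut the binding signal by more than half at the single screening dose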;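 further: His-tagged Mcl-1 with europium anti-His antibody binding Bid BH3 peptide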
Target sequence (Q07820 whole entry, looked up): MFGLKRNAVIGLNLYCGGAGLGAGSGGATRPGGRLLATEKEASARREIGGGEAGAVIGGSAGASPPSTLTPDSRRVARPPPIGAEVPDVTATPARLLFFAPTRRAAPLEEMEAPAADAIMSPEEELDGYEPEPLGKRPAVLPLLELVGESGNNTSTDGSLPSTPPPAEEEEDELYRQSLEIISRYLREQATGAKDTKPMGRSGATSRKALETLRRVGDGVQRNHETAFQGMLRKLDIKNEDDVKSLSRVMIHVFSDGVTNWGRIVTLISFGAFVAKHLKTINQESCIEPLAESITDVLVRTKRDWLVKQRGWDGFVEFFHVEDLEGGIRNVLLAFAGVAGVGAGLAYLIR
Hck Nef HTS: human Hck-Nef kinase inhibition; hit rate 0.68% among 220,000; Recombinant Hck-YEEI plus Nef, Z-Lyte FRET kinase assay; inhibition, % at 20 µM; P08631;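 active means Hck-Nef kinase inhibition above about 50%, limit read from the data; inactive means inhibition below that limit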
eIF4E-4G inh: blocks eIF4E binding to eIF4G. P63073+Q04637. TR-FRET eIF4E-eIF4GI(517-606) binding, 2 h. inhibition, % at 21.7 µM. hit rate 0.37% among 220,000;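 active means inhibition above about 30%, limit read from the data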
14-3-3 Bad PPI: disrupts binding of bovine 14-3-3 zeta to phospho-Bad peptide; inhibition, % at 21.7 µM; P63103; TR-FRET 14-3-3zeta/Dy647-pBad peptide displacement, 1 h; hit rate 0.71% among 220,000;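 active means inhibition above about 70%, limit read from the data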
Target sequence (P63103 whole entry, looked up): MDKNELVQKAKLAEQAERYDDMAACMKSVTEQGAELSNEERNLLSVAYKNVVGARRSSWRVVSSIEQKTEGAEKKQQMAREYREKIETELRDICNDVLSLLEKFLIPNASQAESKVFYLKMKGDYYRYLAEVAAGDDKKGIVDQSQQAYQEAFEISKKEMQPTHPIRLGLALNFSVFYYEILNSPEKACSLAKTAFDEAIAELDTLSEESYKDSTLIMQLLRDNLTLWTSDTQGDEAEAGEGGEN
Mcl1-Noxa inh: Mcl-1/Noxa interaction inhibition; inhibition, % at 21.7 µM; TR-FRET Mcl-1/Noxa peptide binding, 2 h; Q07820; hit rate 1.5% among 220,000;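 active means compounds that cut the protein-peptide binding signal by more than 50% relative to plate controls in a single-dose test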;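 further: His-tagged Mcl-1 with rhodamine Noxa BH3 peptide and terbium anti-His antibody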
Bim-Mcl-1: human Bim-Mcl-1 interaction inhibition. Q07820. Bead-based flow cytometry, Bim peptide-Mcl-1 binding. inhibition, % at 10 µM. hit rate 0.1% among 190,000. AID 1009; in the data active means inhibition above about 40%
Each line names hits and unclear results; the compound was inactive in the other large screens; [ ] = dose if it differs, or a comment.

Cc1nc(-c2cccc(S(=O)(=O)N3CCC(C)CC3)c2)cs1	none
CCOC(=O)c1cc2c(=O)n3ccccc3nc2n(CC2CCCO2)c1=NC(C)=O (stereo unspecified)	Hck Nef HTS 193 (not shown: Mcl1-Bid inh, eIF4E-4G inh, 14-3-3 Bad PPI, Mcl1-Noxa inh, Bim-Mcl-1)
O=C(Nc1ccc(S(=O)(=O)Nc2nccs2)cc1)c1cc(-c2ccccc2Cl)nc2ccccc12	Mcl1-Bid inh 99
C=CCn1c(SCC(=O)Nc2sc3c(c2C#N)CCC3)nnc1C1COc2ccccc2O1 (stereo unspecified)	Mcl1-Bid inh 55
Cc1ccc(S(=O)(=O)c2c(C)cc(C)nc2Cl)c(C)c1	none
COc1cc(C2=NOC(C(=O)Nc3cc(C)on3)C2)cc(OC)c1OC (stereo unspecified)	none (no result: Bim-Mcl-1)
CCOc1cc(/C=N/NC(N)=O)ccc1OCC(=O)Nc1ccc(C)c(C)c1	none
O=C(NC1CCCC1)c1cc(Cl)ccc1[N+](=O)[O-]	none
CCCn1c(=N)c(C#N)cc2c(=O)n3cccc(C)c3nc21	none
CC1CCC/C(=C\Nc2ccc(O)cc2)C1=O (stereo unspecified)	none
COc1ccc(NC(=O)c2ccccc2NC(=O)COc2ccccc2)cc1	Mcl1-Bid inh 53
CCCn1c(=N)c(C#N)cc2c(=O)n3ccccc3nc21	Hck Nef HTS 60.4
Oc1cc(-n2cccn2)c(O)cc1-n1cccn1	Mcl1-Noxa inh 69.8 (no result: Bim-Mcl-1)
O=C(O)C1Nc2c(O)cccc2C2C=CCC12 (stereo unspecified)	Mcl1-Bid inh 86, eIF4E-4G inh 48[fluorescence artefact?], 14-3-3 Bad PPI 83[fluorescence artefact?], Mcl1-Noxa inh 115
O=C1CCCN1CCCNCC(=O)N1c2ccccc2Sc2ccccc21	Mcl1-Bid inh 51, 14-3-3 Bad PPI 79
COc1cc(OC)cc(-c2ncc3ccccn23)c1	none
CC(=O)OCc1cc(-c2nc3ccccc3[nH]c2=O)nn1-c1ccc(Cl)cc1	none (no result: Bim-Mcl-1)
CSc1nsc(/C=C/Nc2ccc(F)cc2)c1C#N	none
Cc1noc(C)c1COC(=O)c1cccnc1Cl	none
Cc1[nH]c2ccccc2c1/C=N/NC(=O)c1cc(C(C)C)[nH]n1	none (no result: Bim-Mcl-1)
CCOC(=O)C1CCN(C(=O)c2cc3ccccc3oc2=O)CC1	none
CN1CC(=O)N(CC(=O)Nc2ccc3c(c2)CCC3)C1=O	none
O=C(CC1C(=O)NCCN1Cc1ccc(Cl)c(F)c1)NCC1CCOCC1 (stereo unspecified)	eIF4E-4G inh 90 (no result: Bim-Mcl-1)
COc1ccc(C2=NOC(C(=O)Nc3ccc4c(c3)OCO4)C2)cc1OC (stereo unspecified)	none
CN(C)S(=O)(=O)c1ccc(S(=O)(=O)Nc2ccc3c(c2)oc2ccccc23)cc1	none
Cn1c(N)c(C(=O)COC(=O)C2CC(=O)N(Cc3ccccc3)C2)c(=O)n(C)c1=O (stereo unspecified)	none
C[C@@H](O)C1NC(=O)[C@H](CCCCN)NC(=O)c2cc([N+](=O)[O-])cc(I)c2OCC[C@@H](C(N)=O)NC1=O (stereo partly specified)	none
CCOc1ccccc1OCc1nn2c(COc3ccccc3)nnc2s1	eIF4E-4G inh 31.6
O=S(=O)(c1ccc(Cl)c(C(F)(F)F)c1)N1CCN(c2ccccn2)CC1	none
Cc1ccc2nc(-c3ccc(SCC(=O)O)nc3)[nH]c2c1	none
COc1cc(C(=O)Nc2ccc3c(c2)C(=O)c2ccccc2C3=O)cc(OC)c1OC	Mcl1-Bid inh 77, Mcl1-Noxa inh 85
CNc1ccc(Br)cc(C(=O)/C=C/c2ccc(Cl)cc2Cl)c1=O	Mcl1-Noxa inh 92
CSc1ccccc1C(=O)Nc1nccs1	none
CC(=O)Nc1ccc(/C=C2/Sc3ccccc3C2=O)cc1	Mcl1-Noxa inh 72
CCOC(=O)c1ccccc1NC(=O)c1nc2nccc(C)n2n1	Mcl1-Bid inh 79
O=C(Nc1cccc2ccccc12)c1cc2c(cc1Br)OCO2	none (no result: Bim-Mcl-1)
COc1ccc(-c2cc(C(F)(F)F)nc(N3CCOCC3)n2)cc1OC	Mcl1-Bid inh 91
CCOP(=O)(OCC)C(Nc1ccc(C)cc1)c1ccco1 (stereo unspecified)	none
O=C(c1ccco1)N(c1ccccn1)c1ccccn1	none
CSc1nnc(-c2cc3c(-c4ccccc4)nn(C)c3s2)n1C	14-3-3 Bad PPI 89
COc1cc(C(=O)Nc2cc(-c3nc4cc(C)ccc4o3)ccc2C)cc(OC)c1OC	14-3-3 Bad PPI 79
CC(=O)Nc1cccc(NC(=S)Nc2ccc(F)cc2F)c1	none
CCC(=O)Oc1ccc2c(C)c(Cl)c(=O)oc2c1	Hck Nef HTS 109
COC(=O)/C=C1/SC(=Nc2ccc(C)cc2C)NC1=O	Mcl1-Bid inh 98
O=C(NCc1cccnc1)/C(=C\c1ccc(-c2cccc(Cl)c2)o1)S(=O)(=O)c1ccccc1	none
CN(CC(=O)Nc1cccc(C#N)c1)Cc1ccc(Cl)cc1	Mcl1-Bid inh 86
O=C1N=c2ccc(Br)cc2=C1c1sc(=S)n(NS(=O)(=O)c2ccccc2)c1O	Mcl1-Bid inh 52, Mcl1-Noxa inh 83
CCOC(=O)Cc1nnc(Nc2cccc(C)c2)c2ccccc12	Mcl1-Bid inh 64
CCOC(=O)C1(Cc2ccccc2C)CCCN(Cc2ccc(NC(C)=O)cc2)C1 (stereo unspecified)	none
CCN(CC)c1ccc(NC(=O)c2nc3nc(C)cc(C(F)F)n3n2)cc1	Mcl1-Noxa inh 57.6
COc1cc(NC(C)C(=O)N2CC(C)OC(C)C2)cc(OC)c1 (stereo unspecified)	none
COC(=O)C1=C(C(=O)OC)C(c2ccccc2O)c2sc(=O)[nH]c2S1 (stereo unspecified)	Mcl1-Noxa inh 56
CCCc1nc2ccccc2c(NC(=O)CN(CC)CC)c1CC	Mcl1-Bid inh 61.7, 14-3-3 Bad PPI 79.9
Cc1nc(=O)c(-c2ccccc2)c(C)n1CCO	none
COc1ccc(C=NCC2COc3ccccc3O2)cc1OC (stereo unspecified)	none
C=CCOC(=O)C1=C[C@@H](c2ccc3c(c2)OCO3)C[C@@H](OCc2ccc(CO)cc2)O1	none
COc1cc2cccc(OC)c(=O)c2c(O)c1OC	none
CCn1c(=NC(=O)C2COc3ccccc3O2)sc2c(C)ccc(OC)c21 (stereo unspecified)	eIF4E-4G inh 90 (no result: Bim-Mcl-1)
O=[N+]([O-])c1cc(-c2cnc3ccccc3n2)ccc1Cl	none
Cn1c2c(c(=O)n(C)c1=O)C(NS(=O)(=O)c1ccccc1)(C(F)(F)F)C(=O)N2 (stereo unspecified)	Mcl1-Noxa inh 50.7
CN(C)c1ccc(Nc2nc(-c3cccnc3)cs2)cc1	Mcl1-Noxa inh 60
CC1(C)Cc2c(c(-c3ccco3)nc3sc4c(NCC5CCCO5)ncnc4c23)CO1 (stereo unspecified)	Mcl1-Noxa inh 51
